# High-throughput results deposited in PubChem BioAssay by National Center for Advancing Translational Sciences (NCATS).
# The list is not random: actives were taken first. Their share in the collection is about 8%.
# KB-V1 MDR tox – kills drug-selected multidrug resistant KB-V1 cells. AID 1347076. KB-V1 MDR cells viability, CellTiter-Glo, 72 h. 400,000 compounds, 3.4% hits. Potency, µM (doses to about 46.1 µM), usual class: cytotoxic; further: nearly all actives have a fitted effect of over 60% in size
#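 Compound-treated KB-V1 multidrug-resistant cells, 72 h, 37 degrees C; viability by CellTiter-Glo. Fitted qHTS curves give the values.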
# SW480 rereplic – DNA re-replication induction in SW480 cells; SW480 DNA re-replication, Hoechst DNA content imaging, 48 h; Potency, µM (top dose mostly 46.1 µM), actives largely listed as activators; 340,000 compounds, 1.8% hits; AID 624297; further: nearly all actives have a fitted effect of over 55% in size
#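 SW480 cells exposed to compounds for 48 hr at 37 C, 5% CO2, then Hoechst-stained 40 min. Nuclear DNA content imaged by fluorescence scanning (405 nm excitation, 500-530 nm emission); re-replication scored as increased high-intensity nuclei.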
# HT1080 IDH1KD tx – HT-1080 IDH1 knockdown cell toxicity (counter line); HT-1080 IDH1 knockdown viability, ATP luminescence, 48 h; Potency, µM (top dose mostly 46.1 µM), most hits filed as cytotoxic; 360,000 compounds, 2% hits
#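 After a 2 h attachment period, IDH1KD HT-1080 cells took pin-transferred compound for 48 h at 37 °C; ATP-based luminescence after 10 min room-temperature reagent incubation reported viability.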
# MCF10A rerep – induces DNA re-replication in MCF 10a normal breast cells. MCF 10A DNA re-replication, Hoechst nuclear intensity, 48 h. Potency, µM (highest dose often 46.1 µM), usual class: activators. 350,000 compounds, 2.9% hits; further: nearly all actives have a fitted effect of over 50% in size
# KB-3-1 tox – KB-3-1 parental cell cytotoxicity; AID 1347075; 400,000 compounds, 1.4% hits; Potency, µM (doses to about 46.1 µM), most hits filed as cytotoxic; KB-3-1 viability, CellTiter-Glo ATP luminescence, 72 h; further: nearly all actives have a fitted effect of over 60% in size
#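 Luminescent ATP read-out (CellTiter-Glo) measures survival of drug-naive KB-3-1 cells after 72 h compound exposure at 37 °C. Titration series was screened from lowest to highest concentration, with DMSO vehicle plates as background controls.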
# HT1080-NT tox – kills 2HG-producing HT-1080-NT fibrosarcoma cells. HT-1080-NT fibrosarcoma viability, CellTiter-Glo ATP luminescence, 48 h. Potency, µM (titrated, usually from 46.1 µM), hits mostly cytotoxic. 360,000 compounds, 1.6% hits. AID 686970;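 further: NT is the 2HG producing partner of a matched IDH1 knockdown line; nearly all actives have a fitted effect of over 55% in size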
#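 750 cells/well, RPMI + 5% FBS; 2 h settle, compound pin-transfer, 48 h at 37 degrees C. CellTiter-Glo 10 min RT, luminescence. Normalized to DMSO and media-only wells.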
# A number is an active result; i = inactive; ? = inconclusive; nt = no result shown; [ ] = dose if it differs, or a comment. The call rests on the fitted dose curve; in most records, active means well fitted curve in the direction sought with a large enough effect; inconclusive means small, poorly fitted or top-dose-only effect, or another doubt; inactive means no such curve, though single readings can be large; an effect the other way counts as inactive or inconclusive.
SMILES,KB-V1 MDR tox,SW480 rereplic,HT1080 IDH1KD tx,MCF10A rerep,KB-3-1 tox,HT1080-NT tox
CC1CCN(c2ccc(-c3cccc(NS(=O)(=O)c4ccc(Cl)s4)c3)nn2)CC1,i,nt,nt,nt,i,nt
Cc1cc(/C=C(\C#N)C(=O)NCCc2c[nH]c3ccccc23)c(C)n1C,i,i,i,i,i,i
CNS(=O)(=O)c1cccc(C(=O)OCC(=O)c2c(N)n(C)c(=O)n(C)c2=O)c1,i,i,i,i,i,i
CCN(CC)c1ccc(/C=C/C(=O)C2C(=O)C=C(C)OC2=O)cc1 (stereo not given),?,?,i,18µM,i,i
CC1(C)NC(=O)N(CC(O)COc2ccc(-c3ccc(C#N)cc3)cc2)C1=O (stereo not given),21µM,i,i,i,i,i
CCOC(=O)c1cnc2c(Cl)c(Cl)ccc2c1N1CCN(C)CC1,?,i,16µM,i,i,15µM
CCCCCCSc1ccc(-c2nc3ccc(Cl)cn3c2NCCCC)cc1OC,i,i[9.22 µM],i,?,i,i
O=C(c1ccc(S(=O)(=O)c2cccc(Cl)c2)c([N+](=O)[O-])c1)N1CCN(c2ccccn2)CC1,?,i,21µM,?,?,9.2µM
O=C(C[C@H]1C[C@H](C(=O)N2CCOCC2)[C@@]2(CCC3CCCC3)c3[nH]c4cc(-c5ccco5)ccc4c3CCN2C1=O)NCc1cccc(C(F)(F)F)c1,16µM,?,?,i,?,i
CN(C)/C=N/c1ncc(-c2ncc(C(F)(F)F)cc2Cl)cn1,10µM,i,i,i,?,i
COc1ccc(CC(=O)Nc2cccc(-c3nnc(-c4ccco4)o3)c2)cc1,?,i,i,i,i,i
S=C(Nc1ccc2nsnc2c1)NC1CCCCC1,16µM,i,i,i,i,i
CO/N=C/C(=N\Nc1ccc(C)cc1)C(=O)c1ccc(OC)cc1,4.61µM,?,2.91µM,2.59µM,5.17µM,?
C=CCNCCCCOc1ccc(Br)cc1C,i,?,i,26µM,i,i
COCC1CCN(C(=O)c2cc(COc3ccc4ncccc4c3)on2)CC1,7.31µM,i,i,i,?,i
CCCCC(=O)Nc1cccc(NC(=O)CC)c1,i,i,i,i,i,i
Cc1cc(N2C(=O)C(O)=C(C(=O)c3ccc(C)o3)C2c2cccs2)no1 (stereo not given),5.17µM,?,i,i,?,i
Cc1nn(-c2ccccc2)c(N)c1N=Nc1cccc(S(=O)(=O)N2CCOCC2)c1,4.1µM,?,?,i,?,?
C(=C\c1nccc2c1[nH]c1ccccc12)/c1ccccc1,i,12µM,?,?,?,?
Cc1noc(C)c1C(=O)OCC(=O)c1c[nH]c2ccccc12,i,i,i,i,i,i
COc1cc(O)ccc1C1CC(=O)Nc2c1c(=O)nc(SCc1ccccc1C)n2C (stereo not given),i,nt,nt,nt,i,nt
COc1ccc(CCn2c(=N)c(C(=O)NCC3CCCO3)cc3c(=O)n4ccccc4nc32)cc1OC (stereo not given),i,?,i,i,i,i
CCOc1ccc(S(=O)(=O)NCc2ccncc2)cc1NC(=O)c1ccccc1F,?,i,23µM,?,?,?
CCn1nc([N+](=O)[O-])c(C(C#N)c2nc3cc(C(F)(F)F)ccc3s2)c(Cl)c1=O (stereo not given),?,4.6µM,0.32µM,i,15µM,0.63µM
O=[N+]([O-])c1ccc(/C=N/Nc2nc(N3CCCC3)nc(N3CCCC3)n2)o1,21µM,i,?,i,i,?
SMILES,KB-V1 MDR tox,SW480 rereplic,HT1080 IDH1KD tx,MCF10A rerep,KB-3-1 tox,HT1080-NT tox
CCOC(=O)c1ccccc1NC(=O)COC(=O)c1ccc(OCC(=O)N2CCOCC2)c(OCC)c1,2.59µM,i,i,i,i,i
CCc1cccc(NC(=O)Cn2c(=O)n(CCCCCC(=O)NCc3ccc(F)cc3)c(=O)c3sccc32)c1,i,nt,nt,nt,i,nt
O=C(NCC1CCCO1)C(Cc1ccccc1)N1C(=O)C2C3C=CC(C4CC34)C2C1=O (stereo not given),i,?,i,15µM,i,i
Cc1ccccc1OCC1Cc2c(nc(N)c(C#N)c2N)O1 (stereo not given),i,i,i,i,i,i
CC(=O)Nc1ccccc1OCCOc1ccc(Br)cc1,18.4µM,?,i,i,?,i
COc1ccc(/C=C(/CC(=O)Nc2ccccc2)c2nc3ccccc3s2)cc1,i,i,i,i,i,i
O=C(Nc1cc(F)ccc1F)c1ccc(-n2cncn2)c([N+](=O)[O-])c1,i,i,i,i,i,i
O=C(NS(=O)(=O)NC1CCCCC1)C1=C(N2CCCC2)COC1=O,i,i,i,i,i,i
O=C(NCc1cc(C(F)(F)F)cc(C(F)(F)F)c1)C1CC(c2ccccc2F)=NO1 (stereo not given),i,i,i,i,i,i
